Reference: PubChem BioAssay (EPA / NIEHS)
Records with an inconclusive call do not appear. Active and inactive are the calls of the source. How the source made its calls, unless noted: active means hit-call score of the fitted dose curve at least 0.9, where 1 is the maximum; inactive means score below 0.9.

Tests used:
[1] = ACEA_ER_80hr: ACEA Biosciences xCELLigence Real-Time Cell Analysis on Estrogen Receptor Agonism for Proliferation (AID 2282667; active means hit-call score of the fitted dose curve at least 0.9, where 1 is the maximum); settings: T47D proliferation, impedance (xCELLigence), 80 h
Procedure, shortened: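 T-47D cells monitored by electrical impedance (xCELLigence) with compound present throughout; 80 h timepoint, positive-direction fitting versus DMSO. Eight-point 1:4 dilutions from 100 uM final, duplicate plates.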

[2] = APR_HepG2_CellCycleArrest_24hr: Apredica 24-hour HepG2 Assay for Cell Cycle Arrest (AID 2282905); settings: imaging, actives raise or lower the signal;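 further: cell cycle arrest scored as ratio of 2N to 4N nuclear DNA content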
Procedure, shortened: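 After 24 h exposure at 0.39–200 uM in 0.5% DMSO, fixed cells received Hoechst 33342 staining. Imaging quantified per-nucleus DNA content; gain or loss fitted against DMSO controls.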

[3] = APR_HepG2_NuclearSize_24hr: Apredica 24-hour HepG2 Assay for Nuclear Size (AID 2282907); settings: high-content imaging, actives raise or lower the signal
Procedure, shortened: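 Nuclear size from Hoechst 33342-stained, formaldehyde-fixed HepG2 nuclei imaged by high-content microscopy, after 24 h dosing at ten concentrations from 0.39 to 200 uM in 0.5% DMSO; gain or loss relative to DMSO baseline.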

[4] = APR_HepG2_CellLoss_24hr: Apredica 24-hour HepG2 Assay for Cell Loss (AID 2282908); settings: high-content imaging;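 on AC50: fit in both directions so a hit may be cell loss or gain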
Procedure, shortened: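 Nuclei stained with Hoechst 33342 after formaldehyde fixation (3.7%) were imaged at 20x to count cells. Exposure lasted 24 hr, at ten concentrations from 0.39 to 200 uM in duplicate, with 0.5% v/v DMSO. Fit bidirectional, relative to DMSO.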

[5] = APR_HepG2_MicrotubuleCSK_24hr: Apredica 24-hour HepG2 Assay for Microtubule CSK Stabilty (AID 2282909); settings: HepG2 microtubule cytoskeleton imaging, actives raise or lower the signal
Procedure, shortened: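 Fixed HepG2 cells were stained for alpha-tubulin and imaged after 24 hr exposure to ten concentrations spanning 0.39–200 uM in 0.5% DMSO. Signal change was fitted in both directions relative to DMSO; taxol was the positive control.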

[6] = APR_HepG2_MitoticArrest_24hr: Apredica 24-hour HepG2 Assay for Mitotic Arrest (AID 2282910); settings: high-content imaging, actives raise or lower the signal
Procedure, shortened: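 HepG2, 24 hr dosing, 0.39–200 uM, 0.5% DMSO final. Formaldehyde-fixed, Triton-permeabilised, anti-phospho-histone H3 plus Hoechst. ArrayScan imaging at 20x; bidirectional fit vs DMSO baseline.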

[7] = APR_HepG2_MitoMembPot_24hr: Apredica 24-hour HepG2 Assay for Mitochondrial Membrane Potential (AID 2282911); settings: imaging, actives raise or lower the signal
Procedure, shortened: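 HepG2 cells exposed 24 h to 0.39–200 uM compounds in duplicate, 0.5% v/v DMSO final. MitoTracker Red CMXRos 250 nM loaded 30 min before formaldehyde fixation; high-content imaging at 20x, bidirectional fit versus DMSO.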

[8] = APR_HepG2_MitoMass_24hr: Apredica 24-hour HepG2 Assay for Mitochondrial Mass (AID 2282912); settings: high-content imaging, actives raise or lower the signal
Procedure, shortened: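 Endpoint is MitoTracker Red CMXRos (250 nM, 30 min, pre-fixation) intensity from 20x high-content imaging, nuclei located by Hoechst. Human HepG2 cells received ten concentrations from 0.39 to 200 uM in 0.5% DMSO for 24 hr, duplicate wells. Bidirectional fit relative to DMSO.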

[9] = APR_HepG2_p53Act_24hr: Apredica 24-hour HepG2 Assay for p53 Activation (AID 2282913); settings: high-content imaging, actives raise or lower the signal;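 further: p53 protein immunofluorescence averaged per cell in HepG2 with Hoechst nuclei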
Procedure, shortened: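 HepG2 cells exposed 24 h to compounds at 0.39–200 uM in duplicate, 0.5% v/v DMSO final; fixed, permeabilized, stained with anti-p53 antibody and Hoechst 33342; fluorescence imaging; bidirectional curve fit versus DMSO.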

[10] = APR_HepG2_CellCycleArrest_72hr: Apredica 72-hour HepG2 Assay for Cell Cycle Arrest (AID 2282914); settings: high-content imaging, actives raise or lower the signal
Procedure, shortened: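 HepG2 cells exposed 72 h in duplicate to 0.39–200 uM compound, 0.5% DMSO final. Formaldehyde-fixed, Hoechst 33342-stained nuclei imaged at 20x, six fields per well; DNA content per valid cell quantified by cell-cycle image analysis, bidirectional fit versus DMSO.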

Measured: AC50

CCN(CC)c1ccccc1
inactive: all assays above

CCOP(=S)(NC(C)C)Oc1ccccc1C(=O)OC(C)C (stereo not given)
inactive: [1]

OCC(F)(F)OC(F)(F)C(F)(F)OC(F)(F)CO
active: [1] 20.2 µM

O=P(OCC(Br)CBr)(OCC(Br)CBr)OCC(Br)CBr (stereo not given)
inactive: [1]

O=C(O)C(F)(F)OC(F)(F)C(F)(F)OC(F)(F)F
inactive: [1]

O=C(O)C=CC(F)(C(F)(F)F)C(F)(F)F
inactive: [1]

CCN(CC)C1CCCCC1
inactive: [1]

C=CC(=O)OCC(CC)(COC(=O)C=C)COC(=O)C=C
inactive: [1]

CCCCOCCOP(=O)(OCCOCCCC)OCCOCCCC
active: [1] 10.5 µM

CCC1(c2ccccc2)C(=O)N=C(O)NC1=O (stereo not given)
inactive: all assays above

Cc1cc(C)c(C(=O)P(=O)(c2ccccc2)c2ccccc2)c(C)c1
inactive: [1]

C=CC(=O)OCC(F)(F)C(F)F
inactive: [1]

Cc1c([N+](=O)[O-])cc2c(c1[N+](=O)[O-])C(C)(C)CC2(C)C
inactive: [1]

O=C(O)CF
inactive: [1]

Nc1ccc(Sc2ccc(N)cc2)cc1
inactive: [1]

c1cc2c3c(cccc3c1)CC2
inactive: all assays above

CC(Cc1ccc(OCC(=O)O)cc1)NCC(O)c1csc(C(F)(F)F)n1 (stereo not given)
inactive: all assays above

O=C(O)C(Cl)Cl
not listed: [9]
inactive: all other assays above

CCCCN(CCCC)SN(C)C(=O)Oc1cccc2c1OC(C)(C)C2
active: [2] 48.4 µM | [4] 98 µM | [6] 79.2 µM | [8] 92.7 µM | [10] 23.3 µM
inactive: [1] | [3] | [5] | [7]

CCCCN(CCCC)N=O
inactive: all assays above

CCOc1ccc(C(C)(C)COCc2cccc(Oc3ccccc3)c2)cc1
active: [10] 85.5 µM
inactive: all other assays above

CCNc1nc(Cl)nc(NC(C)(C)C)n1
active: [1] 28 µM
not listed: [9]
inactive: all other assays above

[N-]=[N+]=[N-]
inactive: all assays above

Nc1ccc(Cl)cc1
inactive: all assays above

O=[N+]([O-])c1ccccc1
inactive: all assays above

Cc1ccc(O)cc1C
inactive: [1] | [4] | [6] | [7] | [8] | [9]

Nc1cc2c3c(c1)C(c1ccccc1)=N[C@@H](NC(=O)c1cccnc1)C(=O)N3CC2
not listed: [9]
inactive: all other assays above

Nc1ccc2ccccc2c1
active: [7] 52.5 µM | [10] 88.9 µM
inactive: all other assays above

CCCCCCCc1ccc(O)cc1
active: [1] 0.402 µM
not listed: [9]
inactive: all other assays above

ClC(Cl)(Cl)c1ccccc1
inactive: all assays above

CN(C)C(=O)Cl
active: [1] 38.7 µM
not listed: [9]
inactive: all other assays above

CC(C)(C)OOC(C)(C)C
inactive: all assays above

CC(C)(C)c1ccc(O)cc1
inactive: [4] | [6] | [7] | [8] | [9]
active: [1] 10.5 µM

CC(Cl)(Cl)C(=O)O
not listed: [9]
inactive: all other assays above

CCOP(=S)(OCC)SCSCC
active: [1] 19.7 µM | [2] 114 µM | [10] 111 µM
not listed: [9]
inactive: all other assays above

CCOP(=S)(Oc1ccc([N+](=O)[O-])cc1)c1ccccc1 (stereo not given)
active: [4] 41.1 µM
not listed: [9]
inactive: all other assays above

O=[N+]([O-])c1ccc(Cl)c(Cl)c1
not listed: [9]
inactive: all other assays above

c1ccc(OP(Oc2ccccc2)Oc2ccccc2)cc1
inactive: all assays above

CCCN(CCC)c1c([N+](=O)[O-])cc(C(C)C)cc1[N+](=O)[O-]
active: [2] 49 µM | [4] 32.6 µM | [7] 55.2 µM | [8] 42.9 µM | [9] 52.9 µM | [10] 35.4 µM
inactive: [1] | [3] | [5] | [6]

O=P1(N(CCCl)CCCl)NCCCO1 (stereo not given)
active: [1] 3.97 µM
inactive: all other assays above

COCCOCCO
not listed: [9]
inactive: all other assays above

CCCCc1ccccc1
not listed: [9]
inactive: all other assays above

O=P(Oc1ccccc1)(Oc1ccccc1)Oc1ccccc1
inactive: [1] | [3] | [7] | [8]
active: [2] 83.5 µM | [4] 63.2 µM | [5] 83 µM | [6] 67.5 µM | [9] 67.6 µM | [10] 75.5 µM

Cc1ccc([N+](=O)[O-])cc1C
not listed: [9]
inactive: all other assays above

CSC(C)(C)C=NO
not listed: [9]
inactive: all other assays above

ClC1=C(Cl)C2(Cl)C3C(Cl)C(Cl)CC3C1(Cl)C2(Cl)Cl (stereo not given)
inactive: [1] | [3] | [7] | [10]
active: [2] 27.8 µM | [4] 69.4 µM | [5] 156 µM | [6] 65.1 µM | [8] 48.9 µM | [9] 82.6 µM

CCOS(=O)(=O)OCC
inactive: all assays above

c1ccc2c(c1)Nc1ccccc1S2
active: [2] 9.76 µM | [7] 107 µM
inactive: all other assays above

Cc1cccc(N)c1
inactive: all assays above

O=C(O)C1C(C(=O)O)C2(Cl)C(Cl)=C(Cl)C1(Cl)C2(Cl)Cl (stereo not given)
inactive: all assays above

ClC(Cl)c1ccccc1
not listed: [9]
inactive: all other assays above

Cc1ccc(N)cc1N
inactive: all assays above

CCC(C)(C)c1ccc(O)cc1
inactive: [2] | [3] | [5] | [8]
active: [1] 2.14 µM | [4] 109 µM | [6] 107 µM | [7] 100 µM | [9] 109 µM | [10] 108 µM

OCC1CO1 (stereo not given)
inactive: all assays above
